# This is a sample that favours compounds with a hit; in the whole collection about 10% have one here.
# GPT2 inhibitor: blocks human glutamate pyruvate transaminase 2; 100,000 compounds, 0.25% hits; Potency, µM (series often up to 57.7 µM), without a hit: at the top dose activity change, negative = inhibition, most hits filed as inhibitors; AID 1671188; Q8TD30; Recombinant GPT2, coupled pyruvate oxidase/HRP Amplex Red fluorescence; further: on the % scale 0 is the no-effect control and ±100 the full control effect; nearly all actives have a fitted effect of over 60% in size
# Target sequence (Q8TD30 whole entry, looked up): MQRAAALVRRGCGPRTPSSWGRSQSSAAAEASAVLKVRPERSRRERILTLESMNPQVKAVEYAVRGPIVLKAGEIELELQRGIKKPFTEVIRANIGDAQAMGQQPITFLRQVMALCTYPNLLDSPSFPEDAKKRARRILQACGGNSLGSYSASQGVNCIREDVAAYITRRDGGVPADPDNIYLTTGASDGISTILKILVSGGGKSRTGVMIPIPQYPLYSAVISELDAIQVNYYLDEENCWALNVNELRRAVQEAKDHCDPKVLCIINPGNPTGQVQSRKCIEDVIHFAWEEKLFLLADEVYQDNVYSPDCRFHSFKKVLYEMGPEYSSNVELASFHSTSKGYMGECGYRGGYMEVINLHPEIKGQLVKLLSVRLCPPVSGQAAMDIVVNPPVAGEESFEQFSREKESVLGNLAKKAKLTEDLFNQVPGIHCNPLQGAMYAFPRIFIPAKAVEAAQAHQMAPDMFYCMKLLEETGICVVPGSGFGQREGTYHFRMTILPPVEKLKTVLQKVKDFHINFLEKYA
#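 Recombinant GPT2 (10ng/uL) with 250uM a-KG and 2mM L-alanine, 30 min at room temperature, in HEPES pH 7.5 buffer. Pyruvate detected by pyruvate oxidase/HRP/Amplex Red fluorescence after 30 min in the dark; AOA (50uM) as positive control.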
# HEK293 tox: HEK 293 cell cytotoxicity. HEK 293 viability, ATP luminescence (CellTiter-Glo), 48-72 h. Potency, µM (top dose mostly 115 µM), inactives show at the top dose activity change, negative = cytotoxicity, most hits filed as inhibitors. 94,000 compounds, 6.6% hits. AID 1345083; further: on the % scale 0 is the no-effect control and ±100 the full control effect; nearly all actives have a fitted effect of over 60% in size
#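 Cytotoxicity was scored by loss of ATP-coupled luminescence (CellTiter-Glo) in HEK 293 cells. Compound treatment ran 48 or 72 hr at 37 degree Celsius, 5% CO2, 95% humidity.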
# FLuc inh-1: Photinus pyralis luciferase inhibition. purified P. pyralis luciferase, luminescence, biochemical. Potency, µM (titrated, usually from 115 µM), most hits filed as inhibitors. 76,000 compounds, 2.5% hits. AID 1347043; further: on the % scale 0 is the no-effect control and ±100 the full control effect; nearly all actives have a fitted effect of over 65% in size
#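 Purified P. pyralis luciferase (10nM final) in 50mM Tris acetate pH 7.5, 10mM Mg acetate, 0.01% Tween-20, 0.05% BSA with 10uM D-luciferin and 10uM ATP. Compounds titrated qHTS. Luminescence imaged on CCD.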
# hNpr1 antagonist: blocks ANP-stimulated signaling of human Npr1 receptor. P16066. HEK293 hNpr1 GloSensor cGMP, ANP-stimulated luminescence. Potency, µM (highest dose often 46.3 µM), for inactives: top-dose activity change, negative = inhibition, most hits filed as inhibitors. 76,000 compounds, 1.6% hits. AID 1347048; calls by dose curve; further: on the % scale 0 is the no-effect control and ±100 the full control effect; nearly all actives have a fitted effect of over 60% in size
#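 HEK293 cells stably expressing human Npr1 and cGMP GloSensor pGS-40F, loaded 2 h with 2% GloSensor reagent, given compound 30 min at room temperature. Luminescence read before and 20 min after 0.1 nM hNppA.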
# 3T3 cytotox: cytotoxic compounds in NIH 3T3 cells | NIH 3T3 viability, CellTiter-Glo ATP luminescence, 48-72 h | Potency, µM (top dose mostly 96.7 µM), without a hit: at the top dose activity change, negative = cytotoxicity, usual class: inhibitors | 94,000 compounds, 4.3% hits; further: on the % scale 0 is the no-effect control and ±100 the full control effect; nearly all actives have a fitted effect of over 55% in size
#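 Viability of NIH 3T3 cells after 48 or 72 hr compound treatment at 37 °C was assessed by CellTiter-Glo, with luminescence imaged following a 10 min room-temperature step.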
# FLuc SDR -ATP: binders stabilizing firefly luciferase, without ATP | Purified FLuc-C-HiBiT, Nano-Glo HiBiT luminescence, no ATP | AID 1963318 | 1,300 compounds, 7.8% hits | Potency, µM (highest dose often 32.7 µM), without a hit: at the highest dose activation (signal gain), hits mostly activators | shares compounds with FLuc inh-1; further: nearly all actives have a fitted effect of over 55% in size
# FLuc SDR ATP: stabilizes firefly luciferase with ATP present | shares compounds with FLuc inh-1 | purified FLuc-C-HiBiT + ATP, HiBiT complementation luminescence | Potency, µM (doses to about 32.7 µM), without a hit: at the highest dose activation (gain of signal), usual class: activators | 1,300 compounds, 8.7% hits;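 further: signal reports ligand binding via conformational change of the enzyme rather than luciferase catalysis; % of control where 0% means no effect; nearly all actives have a fitted effect of over 55% in size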
# FLuc inh-2: blocks firefly luciferase enzymatic activity | shares compounds with FLuc inh-1 | purified FLuc-C-HiBiT enzyme, luciferin luminescence | Potency, µM (highest dose often 32.7 µM), for inactives: at the highest dose activity change, negative = inhibition, most hits filed as inhibitors | 1,300 compounds, 42% hits | AID 1963320; further: on the % scale 0 is the no-effect control and ±100 the full control effect; nearly all actives have a fitted effect of over 70% in size
# Active calls of the source: *; i = inactive; u = inconclusive; x = no result given; [ ] = remark or other dose. Unless noted, the call rests on the fitted dose curve; in most records, active means well fitted curve in the direction sought with a large enough effect; inconclusive means small, poorly fitted or top-dose-only effect, or another doubt; inactive means no such curve, though single readings can be large; an effect the other way counts as inactive or inconclusive. Potency means the concentration at half of the fitted maximal effect.
SMILES,GPT2 inhibitor,HEK293 tox,FLuc inh-1,hNpr1 antagonist,3T3 cytotox,FLuc SDR -ATP,FLuc SDR ATP,FLuc inh-2
COCCn1c(C)cc(C(=O)N2CCC3(CC2)CC(C(=O)N2CCOCC2)N(C)C3)c1C (configuration not stated),-4%,0%,x,x,-22%,x,x,x
CNC(=O)[C@H]1C[C@H](Oc2ccccc2)CN1Cc1cn(C)c2ccc(OC)cc12,-3%,28µM*,i,-3%,32µM*,x,x,x
CCOC(=O)N1CCc2c(sc(NCc3cccs3)c2C(=O)Nc2ccc(OC)cc2OC)C1,x,x,x,x,x,6%,u,3.1µM*
O=C1CCC2(C(=O)NCCCN3CCCc4ccccc43)CCCC=C2N1C1CCCC1 (configuration not stated),-5%,u,x,x,u,x,x,x
CN1CCc2nc3sc(C(=O)Nc4cccc(C#N)c4)c(N)c3cc2C1,x,x,x,x,x,14%,16%,-12%
O=C(Cc1ccccc1)Nc1cc(-c2cccnc2)nn1-c1ccccc1,i,u,x,x,u,x,x,x
O=C(C1CCN(Cc2ccccc2-c2cccnc2)CC1)N1CCC(c2ccccc2)CC1,-4%,35µM*,x,x,45µM*,x,x,x
COc1ccccc1CN1CCc2nc(C(=O)Nc3ccccc3)oc2CC1,3%[88.5 µM],u,4.5µM*,u,u,17%[49.3 µM],14%[49.3 µM],u
CCCCOc1ccc(C(=O)Nc2ccc(-c3nc4ccccc4s3)cc2C)cc1,x,x,x,x,x,18%,10%,0%
Cc1oc(C(O)c2ccccc2F)nc1C(=O)Nc1ccc(N2CCOCC2)cc1 (configuration not stated),i,u,10µM*,-2%[70.6 µM],-25%[138 µM],u,u,16µM*
COc1cc(OC)cc(C(=O)Nc2ccccc2-c2nc3ccccc3s2)c1,x,x,x,x,x,12%,10%,-4%
CC(=O)c1cccc(-c2nc3ccccc3s2)c1,x,x,x,x,x,u,u,9.9µM*
O=C(O)c1cccc(-c2noc(-c3ccc(F)cc3)n2)c1,x,x,x,x,x,5µM*,0.0056µM*,0.0044µM*
O=C(Nc1cc(-c2cccnc2)nn1-c1ccccc1)c1ccc(Cl)cc1,i,u,x,x,u,x,x,x
Fc1cc(Nc2cnc3ccc(-c4ccccc4)nn23)cc(N2CCOCC2)c1,-20%[88.5 µM],45µM*,13µM*,-27%[70.6 µM],32µM*,14%[49.3 µM],11%[49.3 µM],u
COc1cccc(Nc2ncc(-c3ccc(OC)nc3)c3c2OCC3)c1,4%[88.5 µM],u,5.6µM*,-29%[70.6 µM],u,14%[49.3 µM],10%[49.3 µM],u
CC1=C[C@@H](CNC(=O)c2ccncc2)[C@H](C(C)C)C[C@H]1CC(=O)N1CCOCC1,-8%[88.5 µM],-11%[172 µM],13µM*,u,-2%[138 µM],10%[49.3 µM],14%[49.3 µM],-13%[49.3 µM]
CCOC1CCOC2(CCN(C(=O)c3cccn3C)CC2)C1 (configuration not stated),1%,i,x,x,2%,x,x,x
COc1ccc(-c2cc(N3CCN(C(=O)Cc4ccc(Br)cc4)CC3)n[nH]2)cc1,-3%,1%,i,u,i,x,x,x
O=C(NCCn1cccc1-c1nc(-c2ccc3c(c2)OCO3)no1)c1ccc(Cl)cc1,i,u,14µM*,-22%,-26%,13%,12%,u
FC(F)(F)Oc1ccc(CN2CCOC[C@H](Oc3cccnc3)C2)cc1,2%[88.5 µM],u,i,u,u,x,x,x
COc1ccc(C(=O)Nc2cc(C(C)C)c(O)c(S(=O)(=O)c3ccc(Cl)cc3)c2C)cc1,x,x,x,x,x,12%,12%,u
CCNC(=O)N1CC(Oc2ccc(-c3nc(-c4ccccc4)no3)cc2)C1,1%,u,0.63µM*,0.25µM*,-34%,19%,19%,u
COc1ccc2cc(C3CN(C(=O)c4cccc(CO)n4)CCO3)ccc2c1 (configuration not stated),i,u,3.5µM*,u,-32%,23%,u,u
Cc1ccc(-n2ncc3c(N4CCCC(C)C4)ncnc32)c(C)c1 (configuration not stated),x,x,x,x,x,29%,20%,11µM*
SMILES,GPT2 inhibitor,HEK293 tox,FLuc inh-1,hNpr1 antagonist,3T3 cytotox,FLuc SDR -ATP,FLuc SDR ATP,FLuc inh-2
CCOc1ccc(-c2cc3c(=O)n(CCNC(=O)c4cccc(N(C)C)c4)ccn3n2)cc1,i,u,2.5µM*,-28%,-24%,29%,u,3.9µM*
CCC(=O)Nc1cc(-c2nc3ccccc3s2)c(Cl)cc1Cl,x,x,x,x,x,17%,11%,-5%
FC(F)(F)c1cccc(-c2ncc[nH]2)c1,-17%[88.5 µM],u,x,x,u,x,x,x
O=C(Cc1cccc(F)c1)NC1CCN(c2ccc(F)cc2)C1=O (configuration not stated),4%,-25%,i,-1%,-13%,x,x,x
CCN(C)C(C)C(=O)N1CCc2onc(-c3ccc(C(F)(F)F)cc3)c2C1 (configuration not stated),-17%,u,i,-2%,u,x,x,x
Cc1c(-c2ccccc2F)[nH]c2ccc(CNC(=O)C3CCCN(C(N)=O)C3)cc12 (configuration not stated),-13%,u,3.5µM*,-5%,u,31%,u,5.6µM*
COc1cccc(-c2cccc(C(=O)N3CCN(C(=O)Nc4ccccc4)CC3)c2)c1,3%,u,x,x,u,x,x,x
OC[C@@H]1CN(Cc2ccccc2F)C[C@H]1c1nc(-c2ccncc2)no1,-4%,u,i,-25%,-26%,x,x,x
O=S(=O)(c1ccccc1)N1CCC(CCc2nc(C3CCOCC3)no2)CC1,-4%,u,x,x,u,x,x,x
CC(=O)c1cc2ccccc2s1,i,x,x,x,x,x,x,x
COc1ccc(NC(=O)Cn2c(SCc3ccc(C)cc3)nc3cccnc32)cc1OC,x,x,x,x,x,1.4µM*,u,0.7µM*
Cn1ccnc1C(O)c1cc2n(n1)CCN(c1ncnc3nc[nH]c13)C2 (configuration not stated),i,1%,i,0%,-5%,13%,8%,2%

# Compound activity (PubChem)
